# Measurements from PubChem BioAssay (EPA / NIEHS).
# Values joined by “and” are separate entries in the source; they are usually repeats but may differ in a detail not shown here. Identical values can stand only once. Records with an inconclusive call do not appear. Some structures have more than one record in an assay (separate samples or runs), and their calls can disagree. Active and inactive are the calls of the source. The calls were made as follows: active = hit-call score of the fitted dose curve at least 0.9, where 1 is the maximum; inconclusive = response in the unintended direction; inactive = score below 0.9.
# Target: Cellular tumor antigen p53 (Homo sapiens) (UniProt P04637)
# Experiment: TOX21_p53_BLA_p4_ratio: Tox21 HCT-116 p53 Agonism Beta-lactamase Assay, Ratio, Phase 4 (AID 2283601)
# In short: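 Signal is the blue/green (460nm/530nm) ratio of cleaved versus uncleaved CCF4-AM substrate, read after 2 h substrate loading. Cells were HCT116 carrying the p53-responsive beta-lactamase reporter, dosed 16 h at 37C, 5% CO2; CellTiter-Glo measured in parallel.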
# Chain of Cellular tumor antigen p53 (Homo sapiens) (P04637 whole entry, looked up): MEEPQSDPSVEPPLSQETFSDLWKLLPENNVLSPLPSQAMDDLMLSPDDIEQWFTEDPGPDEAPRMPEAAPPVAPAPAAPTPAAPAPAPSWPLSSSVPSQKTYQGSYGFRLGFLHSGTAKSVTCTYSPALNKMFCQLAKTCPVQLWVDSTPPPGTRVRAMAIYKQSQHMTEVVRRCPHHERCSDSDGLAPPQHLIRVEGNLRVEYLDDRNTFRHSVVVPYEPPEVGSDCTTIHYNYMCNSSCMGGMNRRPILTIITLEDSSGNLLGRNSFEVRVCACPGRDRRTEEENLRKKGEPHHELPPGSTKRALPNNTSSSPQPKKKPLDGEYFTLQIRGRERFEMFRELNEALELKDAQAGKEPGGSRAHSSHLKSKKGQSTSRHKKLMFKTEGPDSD
SMILES,AC50,outcome
CCC(C)c1cc([N+](=O)[O-])cc([N+](=O)[O-])c1O (centres undefined),4.83 µM (active),–
COS(=O)(=O)OC,–,inactive
Nc1ccc(-c2ccc(N)cc2)cc1,–,inactive
Cc1cccc([N+](=O)[O-])c1,–,inactive
O=C(O)C(F)(F)C(F)(F)C(F)(F)C(F)(F)C(F)(F)C(F)(F)C(F)(F)C(F)(F)F,–,inactive
CCCCCCCCCC[N+](C)(C)CCCCCCCCCC,26.8 µM (active) and 35 µM (active),–
CC(C)(c1ccccc1)c1ccc(O)cc1,81.7 µM (active) and 70.4 µM (active),–
ClC1=C(Cl)[C@]2(Cl)[C@@H]3[C@H]4C[C@H]([C@@H]5O[C@H]45)[C@@H]3[C@@]1(Cl)C2(Cl)Cl,–,inactive
Clc1ccc(Cl)cc1,–,inactive
Oc1c(Cl)c(Cl)c(Cl)c(Cl)c1Cl,11.1 µM (active) and 2.43 µM (active),–
C[C@]12CCC(=O)C=C1CC[C@@H]1[C@@H]2CC[C@@]2(C)[C@H]1CC[C@]2(C)O,48.6 µM (active),inactive
O=C(NC(=O)c1c(F)cccc1F)Nc1cc(Cl)c(OC(F)(F)C(F)F)c(Cl)c1,–,inactive
Clc1ccc(C(c2ccccc2Cl)C(Cl)(Cl)Cl)cc1 (centres undefined),48.7 µM (active) and 76.4 µM (active),–
